According to the antibiotic and cytotoxicity screens of Wong et al. (2023):
Screen size: about 39,000 compounds; about 3,300 (8.5%) were called active. This excerpt belongs to a sample that is enriched for actives.

tested on: HepG2; assay: cytotoxicity call (relative viability < 0.9); conditions: 10 µM

SMILES	cytotoxicity call
C[C@H]1CN([C@@H](C)CO)C(=O)c2cc(NS(C)(=O)=O)ccc2O[C@@H]1CN(C)C(=O)Nc1ccc(C(F)(F)F)cc1	inactive
COC(=O)C[C@@H]1C(=O)NCCN1C(=O)NS(=O)(=O)c1ccc(C)cc1	inactive
C[C@H](CO)N1C[C@H](C)[C@H](CN(C)Cc2ccc3c(c2)OCCN3C)OCc2ccccc2-c2c(n(C)c3ccccc23)C1=O	inactive
CN1CCN(CCO)CC1	inactive
Cc1noc(C)c1S(=O)(=O)Nc1ccc2c(c1)C(=O)N([C@@H](C)CO)C[C@H](C)[C@H](CN(C)S(=O)(=O)c1ccccc1)O2	inactive
C[C@@H]1CN([C@H](C)CO)C(=O)c2cccc(NC(=O)c3cnccn3)c2O[C@H]1CN(C)Cc1ccncc1	inactive
O=C(C[C@H]1C[C@H]2c3cc(NS(=O)(=O)c4ccc(F)cc4)ccc3O[C@H]2[C@@H](CO)O1)NCc1cccnc1	inactive
C[C@@H]1CCCCO[C@H](CN(C)Cc2ccc(C(F)(F)F)cc2)[C@H](C)CN([C@@H](C)CO)C(=O)c2cc(NC(=O)Cc3ccccc3)ccc2O1	inactive
C=CC[C@@H](CC(=O)N(CCO)Cc1ccccc1)C(=O)N[C@H](COC(=O)[C@@H](CC=C)Cc1ccc(F)cc1)Cc1c[nH]c2ccccc12	active
C[C@@H]1CC=CC[C@@H](c2cccc(Cl)c2)NC(=O)[C@H](Cc2ccccc2)N(C)C(=O)c2ccccc2O1	inactive
CC(C)C[C@H](N)C(=O)O	inactive
O=C(CCCCCCC(=O)Nc1ccc([C@H]2O[C@@H](CSc3ccncc3)C[C@H](c3ccccc3)O2)cc1)NO	inactive
Cc1ccc(S(=O)(=O)N(C)C[C@H]2OCCCC[C@H](C)Oc3ccc(NS(C)(=O)=O)cc3C(=O)N([C@H](C)CO)C[C@H]2C)cc1	inactive
O=C(CN1CCOCC1)NCC[C@H]1CC[C@H](NS(=O)(=O)c2ccc(Cl)cc2)[C@H](CO)O1	inactive
COc1ccc(CN(C)C[C@@H]2Oc3ccc(NS(C)(=O)=O)cc3CC(=O)N([C@H](C)CO)C[C@@H]2C)cc1	inactive
C[C@H]1CCCCO[C@H](CN(C)Cc2ccc(C(F)(F)F)cc2)[C@@H](C)CN([C@@H](C)CO)C(=O)c2cc(NC(=O)c3ccncc3)ccc2O1	inactive
C[C@@H]1CCCCO[C@H](CN(C)C(=O)NC2CCCCC2)[C@H](C)CN([C@H](C)CO)C(=O)c2cc(NS(=O)(=O)c3ccc(Cl)cc3)ccc2O1	active
C[C@@H]1CCCCO[C@H](CN(C)Cc2ccccc2)[C@@H](C)CN([C@@H](C)CO)C(=O)c2cc(NC(=O)CCCCCC(=O)Nc3ccccc3N)ccc2O1	inactive
O=C(C[C@H]1CC[C@@H]2[C@H](COC[C@H](O)CN2C(=O)Nc2ccc(Cl)c(Cl)c2)O1)NCc1ccc(Cl)c(Cl)c1	active
C[C@H](CO)N1C[C@H](C)[C@@H](CN(C)C(=O)CCC(F)(F)F)OCCCC[C@H](C)Oc2ccc(NC(=O)c3ccccc3)cc2C1=O	inactive
C[C@H](CO)N1C[C@H](C)[C@@H](CN(C)Cc2ccc(C(=O)O)cc2)Oc2ccc(NC(=O)Cn3cnnn3)cc2CC1=O	inactive
O=C(C[C@@H]1CC[C@@H]2[C@H](COC[C@H](O)CN2S(=O)(=O)c2ccc(F)cc2)O1)NCCN1CCCCC1	inactive

SMILES	cytotoxicity call
COc1ccccc1S(=O)(=O)N(C)C[C@H]1Oc2cc(C#CCC(C)C)ccc2S(=O)(=O)N([C@@H](C)CO)C[C@@H]1C	inactive
O=C(O)c1cc2ccc(O)c(=O)c-2c(O)c(O)c1	inactive
O=C(CCCCCNC(=O)OC[C@H]1C(=O)O[C@@H](Cc2ccccc2)[C@H]2[C@H]3C(=CC(=O)[C@@H]3C3CC3)CN21)NO	inactive
C[C@@H]1CN([C@H](C)CO)C(=O)c2cccc(NS(=O)(=O)c3ccc(Cl)cc3)c2O[C@@H]1CN(C)C(=O)Nc1ccc(C(F)(F)F)cc1	active
C[C@@H]1CN([C@H](C)CO)C(=O)c2cc(NC(=O)Cn3cnnn3)ccc2O[C@H]1CN(C)C(=O)Nc1cccc2ccccc12	active
C[C@@H]1CCCCO[C@H](CN(C)Cc2ccc(C(F)(F)F)cc2)[C@H](C)CN([C@@H](C)CO)C(=O)c2cc(NC(=O)NC3CCCCC3)ccc2O1	active
C[C@H]1CN([C@@H](C)CO)C(=O)Cc2cc(N(C)C)ccc2O[C@@H]1CN(C)S(=O)(=O)c1cn(C)cn1	inactive
C[C@H](CO)N1C[C@H](C)[C@@H](CN(C)Cc2ccccc2)Oc2ccc(NC(=O)Nc3cccc4ccccc34)cc2CC1=O	active
CO[C@H]1CN(C)C(=O)c2cc(NS(=O)(=O)c3cn(C)cn3)ccc2OC[C@@H](C)N(CCC(F)(F)F)C[C@@H]1C	inactive
OCC1CCNCC1	inactive
Cc1noc(C)c1NC(=O)Nc1ccc2c(c1)C(=O)N([C@@H](C)CO)C[C@H](C)[C@@H](CN(C)Cc1ccccc1)OCCCC[C@H](C)O2	inactive
CC(=O)N(C)C[C@H]1Oc2ncc(C#C[C@@H](C)O)cc2C(=O)N([C@H](C)CO)C[C@H]1C	inactive
C[C@H](CO)N1C[C@H](C)[C@@H](CN(C)Cc2ccc(C(F)(F)F)cc2)Oc2ccc(NC(=O)Cc3ccccc3)cc2C1=O	inactive
C[C@H]1CN([C@@H](C)CO)C(=O)Cc2cc(NS(=O)(=O)c3ccc(F)cc3)ccc2O[C@@H]1CN(C)Cc1ccc(Cl)c(Cl)c1	active
C[C@@H]1CN([C@H](C)CO)C(=O)c2cc(NS(=O)(=O)c3ccc(Cl)cc3)ccc2O[C@@H](C)CCCCO[C@@H]1CN(C)C(=O)CCC(F)(F)F	inactive
C[C@H]1CN([C@@H](C)CO)C(=O)c2c(c3ccccc3n2C)-c2ccccc2CO[C@@H]1CN(C)S(=O)(=O)c1ccc(Cl)cc1	active
C[C@@H]1CN([C@@H](C)CO)C(=O)Cc2cc(NC(=O)CCCN(C)C)ccc2O[C@H]1CN(C)S(=O)(=O)c1ccc(Cl)cc1	inactive
COc1ccc(NC(=O)Nc2ccc3c(c2)C(=O)N([C@@H](C)CO)C[C@H](C)[C@H](CN(C)C(=O)NC2CCCCC2)OCCCC[C@H](C)O3)cc1	inactive
C[C@H]1CN([C@@H](C)CO)C(=O)c2cccc(NC(=O)c3nc4ccccc4s3)c2O[C@@H]1CN(C)C(=O)Nc1ccc(C(F)(F)F)cc1	inactive
COc1ccc(NC(=O)N(C)C[C@@H]2Oc3c(NC(=O)c4ccc(-c5nccs5)cc4)cccc3C(=O)N([C@@H](C)CO)C[C@H]2C)cc1	inactive
C[C@]12C(=O)N(CCC(=O)O)C(=O)[C@H]1[C@@H]1C=C[C@@H]2C1	inactive
C[C@H]1CC/C=C\[C@H]2O[C@@]34C=CCN(Cn5nnc6ccccc65)C(=O)[C@H]3N(CCCCCCO)C(=O)[C@@H]4[C@@H]2C(=O)O1	inactive

SMILES	cytotoxicity call
COc1ccc(NC(=O)Nc2ccc3c(c2)C(=O)N([C@H](C)CO)C[C@H](C)[C@@H](CN(C)C(=O)Nc2ccc(C(F)(F)F)cc2)OCCCC[C@H](C)O3)cc1	inactive
C[C@@H]1CCCCO[C@H](CN(C)Cc2ccncc2)[C@H](C)CN([C@@H](C)CO)C(=O)c2cc(NC(=O)CCC(F)(F)F)ccc2O1	inactive
COc1ccc(NC(=O)Nc2ccc3c(c2)C(=O)N([C@H](C)CO)C[C@H](C)[C@@H](CN(C)S(=O)(=O)c2cccs2)OCCCC[C@H](C)O3)cc1	inactive
C[C@@H]1CCCCO[C@H](CN(C)C(=O)Nc2ccc(F)cc2)[C@H](C)CN([C@H](C)CO)C(=O)c2cc(NC(=O)Nc3ccc(C(F)(F)F)cc3)ccc2O1	inactive
O=C(c1ccccc1F)N1c2ccccc2Sc2ccccc21	inactive
COc1ccc([C@H]([C@H](Cc2ccccc2)OC(C)=O)N(C[C@H](/C=C/c2ccccc2)OC(C)=O)[C@@H](Cc2ccccc2)C(OC)OC)cc1	inactive
O=C(CCn1ccc(=O)[nH]c1=O)Nc1ccc2c(c1)NC(=O)CO2	inactive
O=C(N[C@@H](c1ccc(-c2ccccc2)cc1)c1cnccn1)C1CCN(Cc2ccc(Oc3ccccc3)cc2)CC1	active
COc1ccccc1C(=O)Nc1ccc2c(c1)C(=O)N(C)[C@@H]1CC[C@@H](CC(=O)NCc3ccc(Cl)c(Cl)c3)O[C@@H]1CO2	active
O=C1OCC=C[C@H]2O[C@@]34C=CCN(CCN5CCOCC5)C(=O)[C@H]3N(CCCCCCO)C(=O)[C@@H]4[C@@H]12	inactive
CC(C)NC(=O)Nc1ccc2c(c1)CC(=O)N([C@H](C)CO)C[C@H](C)[C@H](CN(C)Cc1ccc(-c3ccccc3)cc1)O2	inactive
CC(C)NC(=O)N(C)C[C@H]1OCCCC[C@H](C)Oc2ccc(NC(=O)Nc3ccccc3)cc2C(=O)N([C@H](C)CO)C[C@@H]1C	inactive
COc1ccc(S(=O)(=O)N(C)C[C@H]2OCCCC[C@@H](C)Oc3ccc(NC(=O)Nc4ccc5c(c4)OCO5)cc3C(=O)N([C@@H](C)CO)C[C@@H]2C)cc1	active
Cc1noc(C)c1S(=O)(=O)Nc1ccc2c(c1)C(=O)N([C@@H](C)CO)C[C@@H](C)[C@@H](CN(C)Cc1ccccc1)OCCCC[C@H](C)O2	inactive
COc1ccc(CN2C[C@@H](C)[C@@H](OC)CN(C)C(=O)c3cc(NC(=O)c4nc5ccccc5s4)ccc3OC[C@@H]2C)cc1	inactive
C[C@@H]1CN([C@H](C)CO)C(=O)c2cc(NC(=O)Nc3ccccc3)ccc2O[C@@H](C)CCCCO[C@@H]1CN(C)Cc1ccc(Cl)c(Cl)c1	active
CC(C)CC#Cc1ccc2c(c1)O[C@@H](CN(C)C(=O)Cc1ccncc1)[C@@H](C)CN([C@@H](C)CO)S2(=O)=O	inactive
OCC(O)C(O)CO (stereo not given)	inactive
COc1ccc(S(=O)(=O)Nc2ccc3c(c2)CC(=O)N([C@H](C)CO)C[C@@H](C)[C@H](CN(C)CC2CC2)O3)cc1	inactive
C[C@H](O)C#Cc1ccc2c(c1)O[C@@H](CN(C)C(=O)c1ccncc1)[C@@H](C)CN([C@@H](C)CO)S2(=O)=O	inactive
COc1ccc(NC(=O)Nc2ccc3c(c2)C(=O)N([C@@H](C)CO)C[C@H](C)[C@H](CN(C)Cc2ccncc2)OCCCC[C@H](C)O3)cc1	inactive
